Source: PubChem BioAssay (NCI)
Compounds without any hit were thinned out: in the full panel of roughly 83,000, 20% have a hit.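 Single-dose data. Exposure time 48 hours. Values below 10 considered active.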 A number with no mark means an inactive call. Calls of active or inactive are those of the source.

Tests used:
Test in all cases: NCI-60 one-dose screen, 48 h (100 = growth as untreated, 0 = no growth, -100 = all killed)
Details in all cases: 10 µM unless noted
SK-MEL-2 melanoma = system: SK-MEL-2 melanoma
EKVX NSCLC = system: EKVX NSCLC
SN12C renal = system: SN12C renal
UO-31 renal = system: UO-31 renal
TK-10 renal = system: TK-10 renal
ACHN renal = system: ACHN renal
CAKI-1 renal = system: CAKI-1 renal
A498 renal = system: A498 renal
CCRF-CEM leukemia = system: CCRF-CEM leukemia
MOLT-4 leukemia = system: MOLT-4 leukemia

Row | SMILES | growth (SK-MEL-2 melanoma) | growth (EKVX NSCLC) | growth (SN12C renal) | growth (UO-31 renal) | growth (TK-10 renal) | growth (ACHN renal) | growth (CAKI-1 renal) | growth (A498 renal) | growth (CCRF-CEM leukemia) | growth (MOLT-4 leukemia)
1 | CC(C)n1cc2c(N)ncnc2n1 | 89.5% | 88.1% | 98.2% | 90% | 96.6% | 105% | 79.4% | 126% | 109% | 98.2%
2 | COc1ccccc1N1CCN(CCn2c(=O)c3c(c4ccccc4n3C)n(C)c2=O)CC1 | 60.2% | 106% | 81.8% | 77.6% | 78.9% | 98.5% | 101% | 109% | 102% | 88.1%
3 | O=S(=O)(Nc1ccc(F)c(Cl)c1)c1ccc(-c2cnc(C3CC3)o2)cc1 | 38% | 32.2% | 49.9% | 41.8% | 44% | 44.5% | 32.5% | -14.5% (active) | 19.6% | 29.5%
4 | C/C(Cc1ccc(Cl)cc1)=C(\c1ccc(OCCN2CCCCCC2)cc1)c1ccc(OC(=O)Cc2ccccc2)cc1 | 90.6% | 90.2% | 68.7% | 44.6% | 86.7% | 85.2% | 79.4% | 92.5% | 57.2% | 24.4%
5 | CCN(CC)CCCC(C)Nc1ccnc2c(OC)cccc12 (stereo not given) | 127% | 112% | 101% | 87.4% | 120% | 122% | 101% | 135% | 94.3% | 102%
6 | Nc1cc2ccncc2c2ccccc12 | 45.5% | 60.4% | 52.7% | 51.6% | 80.6% | 36.4% | 58.2% | 67.5% | 66.9% | 50.2%
7 | CCN(C(=O)CN1CCN(c2cc3c(cc2F)c(=O)c(C(=O)O)cn3CC)CC1)c1nc(-c2ccccc2)cs1 | -15.3% (active) | 21.2% | 2.74% (active) | 12.4% | 14.6% | 8.13% (active) | 11.7% | -6.64% (active) | 14% | 11.4%
8 | CS(CCCCN=C=S)=NC(=O)c1c(F)c(F)c(F)c(F)c1F (stereo not given) | 94.2% | 97.8% | 61.1% | 59.6% | 66.6% | 52.4% | 71.3% | 112% | 36.8% | 66.2%
9 | COc1cc2c(=O)n(CC3CCCCC3)c3c4cc[nH]c4ncc3c2cc1OC | 64% | 63.9% | 25.7% | 23.1% | 49.8% | 26.8% | 37.7% | -5.29% (active) | 39.5% | 49.5%
10 | COc1cccc(-c2nc3sccn3c2-c2ccnc(NCCCNS(=O)(=O)c3ccccc3)c2)c1 | 27.4% | 42.7% | 31.4% | 9.36% (active) | 88.2% | 26.9% | 27.8% | 57.9% | 12.3% | 14.1%
11 | Clc1nc(Cl)c2c3c(sc2n1)CCCC3 | 20% | 89.8% | 27.5% | 65.6% | 91% | 45.1% | 64.2% | 127% | 10.7% | -27.8% (active)
12 | OC(c1cccc(C(F)(F)F)c1)c1cnccc1NC1CCCCCC1 (stereo not given) | 43% | 57.3% | 54.1% | 28.7% | 60.4% | 43.9% | 40.4% | 50.3% | 30.5% | 22.6%
13 | CN(C)C(=O)c1cc2cnc(Nc3ccc(-c4csc5c(=O)cc(N6CCNCC6)oc45)cc3)nc2n1C1CCCC1 | 33.6% | 40.2% | 24.2% | -10% (active) | 26.6% | 16% | 43.2% | -7.2% (active) | 1.39% (active) | 4.52% (active)
14 | CCCCCCCCCC(=O)Oc1ccc(/C(=C(/C)Cc2cccc(OC)c2)c2ccc(OCCN(C)C)cc2)cc1 | 107% | 94.7% | 99.2% | 92.5% | 109% | 110% | 102% | 95.8% | 103% | 115%
15 | CNC(=O)c1cc(Oc2ccc3nc(NC(=O)Nc4ccc(N5CCC(N(C)C)CC5)cc4)sc3c2)ccn1 | 117% | 115% | 92.3% | 87.7% | 115% | 74.1% | 90.1% | 81.6% | 66.5% | 61.4%
16 | CCN(CC)CC(O)CNc1c2ccc([N+](=O)[O-])cc2nc2cc(OC)c(OC)cc12 (stereo not given) | -48.7% (active) | -27.4% (active) | -34.1% (active) | 4.89% (active) | 2.27% (active) | 11.1% | 16.3% | -52.9% (active) | 9.53% (active) | -9.91% (active)
17 | O=C(CO[N+](=O)[O-])Nc1ccc(C(=O)/C=C/c2ccc3c(c2)OCO3)cc1 | 119% | 99.7% | 95.4% | 77.1% | 111% | 99.2% | 93% | 107% | 70% | 99.7%
18 | O=C1C=CC(=O)N1c1ccc(Cc2ccc(N3C(=O)C=CC3=O)cc2)cc1 | 112% | 109% | 96.1% | 81.9% | 92.4% | 94.1% | 65.7% | 91.2% | 89.5% | 21.8%
19 | CC(C)c1c(C(=O)Nc2ccccc2)c(-c2ccccc2)c(-c2ccc(F)cc2)n1CC[C@@H]1CC=CC(=O)O1 | -55.9% (active) | 34.4% | -15.5% (active) | -75.9% (active) | 28.5% | -27.8% (active) | 4.73% (active) | 73.7% | -29.1% (active) | -33.2% (active)
20 | C=C(C[n+]1ccccc1)[C@@H]1CC[C@]2(C(=O)OC)CC[C@]3(C)[C@H](CC[C@@H]4[C@@]5(C)CC[C@H](O)C(C)(C)[C@@H]5CC[C@]43C)[C@@H]12 | 100% | 104% | 95.4% | 74% | 113% | 96.5% | 90.6% | 123% | 99% | 101%
21 | COc1ccc(-c2cc(-c3ccc(N(C)C)cc3)nc(NC(=O)c3ccncc3)n2)cc1 | 116% | 99.8% | 104% | 72.1% | 105% | 98.7% | 95% | 76.5% | 96.8% | 111%
22 | CC/C(Cc1ccccc1)=C(\c1ccc(OCCN2CCCC2)cc1)c1ccc(OC(C)=O)cc1 | 104% | 80.3% | 83.4% | 72.3% | 88.7% | 89.7% | 86.6% | 87.9% | 88.1% | 55.2%
23 | COc1ccc(S(=O)(=O)NCCCNc2nccc(-c3c(-c4cccc(N)c4)nc4sccn34)n2)cc1 | 113% | 96.3% | 76.7% | 76.4% | 134% | 78.8% | 77.5% | 91.2% | 78.4% | 75.5%
24 | CCCCCCCCCCCCCCCCCCNC(=O)[C@H]1CSC(c2ccc(F)c(OC)c2)N1 (stereo not given in full) | -94.1% (active) | -57.5% (active) | -79.2% (active) | 45.5% | 6.86% (active) | 30.3% | -76.8% (active) | 6.25% (active) | -36.8% (active) | -14.9% (active)
25 | COC(=O)[C@@H]1CC[C@]2(C)[C@H](CC[C@@H]3O[C@@]32C)[C@@]1(C)CC(=O)c1ccoc1 | 78.2% | 105% | 92.7% | 97% | 84% | 105% | 106% | 88.6% | 102% | 94.8%
26 | Nc1cc(O)cc2cccnc12 | 110% | 104% | 72.5% | 48.1% | 104% | 77.3% | 80.1% | 118% | 86.6% | 93%
